# Assay outcomes: PubChem BioAssay, National Center for Advancing Translational Sciences (NCATS)
# Most compounds without a hit are left out; they make up all but 1.8% or so of the library.
# GLP1R cytotox: cytotoxicity in counter-screen for GLP-1R inverse agonists. HEK293 cAMP-luciferase reporter cells, luminescence, 24 h. Potency, µM (titrated, usually from 38.3 µM), for the others: at the top dose activity change, negative = inhibition, hits mostly inhibitors. 0.13% of 410,000 active. AID 624418;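 further: loss of luciferase light is scored as toxicity; on the % scale 0 is the no-effect control and ±100 the full control effect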
#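 1536-well qHTS counterscreen of the MLSMR; 200 cells/uL, 12 h pre-incubation, 23 nL cpd, 24 h at 37 deg C 5% CO2, luciferase detection reagent, 12 min RT, luminescence. Inhibition = undesired.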
# GLP-1R agonist: GLP-1 receptor (human) agonism; P43220; HEK293 GLP-1R CRE-luciferase, luminescence, 4-6 h; cells express a hypersensitive GLP-1R form; Potency, µM (titrated, usually from 45.6 µM), without a hit: at the top dose activation, most hits filed as activators; 0.007% of 380,000 active; AID 624172; further: % of control where 0% means no effect
# Pin1 inh: human Pin1 inhibition | Q13526 | Pin1 FP peptide displacement, HiFluor488, 10 min | Potency, µM (titrated, usually from 115 µM), for the others: top-dose activity, negative = inhibition, actives largely listed as inhibitors | 0.009% of 390,000 active | AID 504891; active means well fitted inhibition curve with a large enough effect in the polarisation, with a control signal flat, not every such curve was filed as active; inconclusive means small, poorly fitted or top-dose-only effect, or effect the other way, or a change in a side signal; inactive means no such curve, though single readings can be large or run the other way; the % refers to the polarisation; further: on the % scale 0 is the no-effect control and ±100 the full control effect
# Target sequence (Q13526 whole entry, looked up): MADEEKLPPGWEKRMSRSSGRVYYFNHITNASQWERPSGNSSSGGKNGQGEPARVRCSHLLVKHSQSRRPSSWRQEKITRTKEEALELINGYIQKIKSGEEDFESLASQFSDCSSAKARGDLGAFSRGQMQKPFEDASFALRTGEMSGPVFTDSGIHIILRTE
# Tb PFK inh: T. brucei PFK enzyme inhibition; O15648; T. brucei PFK, ADP-Glo luminescence; Potency, µM (top dose mostly 57.5 µM), inactives show at the top dose activity, negative = inhibition, actives largely listed as inhibitors; 0.17% of 330,000 active; AID 485367;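 further: 0% = uninhibited 1x PFK enzyme wells and -100% = no-enzyme wells; nearly all actives have a fitted effect of over 60% in size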
# Target sequence (O15648 whole entry, looked up): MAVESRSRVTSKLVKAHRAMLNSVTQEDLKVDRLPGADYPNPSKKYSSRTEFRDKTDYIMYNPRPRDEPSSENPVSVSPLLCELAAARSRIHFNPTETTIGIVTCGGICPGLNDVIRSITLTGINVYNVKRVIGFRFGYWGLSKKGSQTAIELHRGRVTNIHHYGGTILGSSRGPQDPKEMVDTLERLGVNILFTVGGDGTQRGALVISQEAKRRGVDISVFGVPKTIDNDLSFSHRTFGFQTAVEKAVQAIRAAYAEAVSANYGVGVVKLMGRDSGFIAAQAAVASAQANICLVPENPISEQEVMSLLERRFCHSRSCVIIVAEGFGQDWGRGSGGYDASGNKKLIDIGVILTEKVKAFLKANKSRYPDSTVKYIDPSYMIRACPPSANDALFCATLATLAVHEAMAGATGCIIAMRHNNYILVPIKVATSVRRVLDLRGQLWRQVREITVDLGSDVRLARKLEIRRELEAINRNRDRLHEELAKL
#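 PFK 1.25 nM, F6P 0.5 mM, ATP 0.1 mM, 0.1 M TEA pH 8.0, 5 mM MgCl2, 0.01% Tween20, 0.1% BSA; 45 min RT. ADP-Glo readout. qHTS titration up to 57 uM; curves fitted, compounds curve-classed.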
# GLP1R inv ag: acts as inverse agonist at human GLP-1 receptor. P43220. HEK293 GLP-1R CRE-luciferase, luminescence, 24 h; GLP-1R form is constitutively active. Potency, µM (doses to about 38.3 µM), for inactives: top-dose activity change, negative = inhibition, hits mostly inhibitors. 1.6% of 410,000 active. AID 624417; further: on the % scale 0 is the no-effect control and ±100 the full control effect; nearly all actives have a fitted effect of over 55% in size
#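 Luminescence readout: a drop in cAMP-driven luciferase signal flags inverse agonism at a constitutively active GLP-1R stably expressed in HEK293. Compound exposure lasted 24 hr at 37 deg C, 5% CO2.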
# PGK inhibitor: T. brucei PGK inhibition. P07378. 0.043% of 380,000 active. Potency, µM (top dose mostly 57.5 µM), for the others: top-dose activity change, negative = inhibition, usual class: inhibitors. PGK/GAPDH coupled, Kinase-Glo luminescence, 60 min; further: on the % scale 0 is the no-effect control and ±100 the full control effect; nearly all actives have a fitted effect of over 60% in size
#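 Recombinant glycosomal PGK reaction used 1,3-bisphosphoglycerate generated in-well by GAPDH (100nM final) in 100mM TEA pH 7.6, 5mM MgCl2, 0.01% Tween-20. After 60 minutes at room temperature, ATP was read by Kinase-Glo Plus luminescence end-point.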
# The depositor's hits bear a star; i = inactive; ? = inconclusive; nt = not tested or not shown; [ ] = remark or other dose. Unless noted, the call rests on the fitted dose curve; in most records, active means well fitted curve in the direction sought with a large enough effect; inconclusive means small, poorly fitted or top-dose-only effect, or another doubt; inactive means no such curve, though single readings can be large; an effect the other way counts as inactive or inconclusive. Potency means the concentration at half of the fitted maximal effect.
SMILES,GLP1R cytotox,GLP-1R agonist,Pin1 inh,Tb PFK inh,GLP1R inv ag,PGK inhibitor
CCN(CC)CCN(Cc1cc2cc(C)c(C)cc2[nH]c1=O)C(=S)NCc1ccco1,?,13.1%,2.3%,-0.7%,10µM*,-1.1%
CC(C)c1ccc(/C=C/C(=O)Nn2cnnc2)cc1,nt,nt,-0.4%,nt,nt,nt
Cc1ccccc1C(=O)Nc1cccc(NC(=O)c2ccc(F)cc2)c1,1.0%,9.6%,-2.7%,2.1%,10µM*,6.4%
CSc1ncnc2c1cnn2-c1ccc(C)cc1C,-0.9%[7.66 µM],2.6%,7.8%,-3.7%,1.7%[7.66 µM],i
O=C(N/N=C/c1cn(Cc2ccccc2)c2ccccc12)c1ccncc1,-0.4%,13.5%,5.5%,-3.4%,?,-7.4%
COc1ccc2nc(N3C(=O)CNC3=S)sc2c1,7.94µM*,0.2%,-1.9%,-0.3%,?,-11.0%
COc1ccc(S(=O)(=O)NCCS(=O)(=O)N2CCN(c3ccccc3)CC2)cc1C,0.1%,-0.7%,3.7%,nt,-11.4%,-1.8%
CCN1CCN(c2ccc(Nc3ccnc4ccccc34)cc2)CC1,-16.5%,-4.6%,1.4%,-1.2%,3.55µM*,7.8%
O=C(NC(=S)N1CCN(c2ccc(C(F)(F)F)cc2[N+](=O)[O-])CC1)c1cccs1,10µM*,-16.1%,-5.7%,-12.7%,0.0%,-4.9%
COC(=O)N/N=C/c1cc(Cl)c(OCc2ccc(F)cc2)c(OC)c1,10.4%,-5.3%,0.5%,5.0%,-4.8%,-0.9%
CC(=O)N1CCCN(Cc2cn(-c3ccc(C)cc3)nc2-c2cccc(C)c2)CC1,-15.1%,24.0%,-2.1%,2.1%,10µM*,-9.8%
Cc1cc(C(=O)NNc2c(Cl)cccc2Cl)no1,-23.1%,0.7%,-1.5%,-0.7%,2.51µM*,-1.4%
COCCCOc1cc(C[C@@H](C[C@H](N)[C@@H](O)C[C@H](C(=O)NCC(C)(C)C(N)=O)C(C)C)C(C)C)ccc1OC,nt,-1.1%,nt,nt,nt,nt
COc1cccc2c(C)cc3nnc(SCC(=O)Nc4ccc(C)cc4)n3c12,-1.7%,nt,12.7%,nt,1.4%,4.7%
COc1ccc2c(Sc3ccc(Cl)cc3)c(C(=O)N3CCC(C)CC3)[nH]c2c1,-4.7%,nt,23.9%,nt,?,7.1%
CCC(CO)NC(=O)C(=O)Nc1c2c(nn1-c1ccc(F)cc1)CSC2 (stereo not given),-1.4%,nt,-1.7%,nt,9.1%,1.1%
COC(=O)c1ccc2nc(-c3ccc(S(C)(=O)=O)cc3)cn2c1,17.9%,1.3%,0.3%,2.6%,-6.1%,-5.8%
Cc1nc2sc(C(=O)NCc3ccc(Cl)cc3)c(NC(=O)c3ccccc3)c2c(C)c1C,-13.8%,nt,-0.6%,nt,-3.6%,nt
CCN1C(=O)[C@H]2[C@@H](c3ccc(-c4cccc(Cl)c4)c(OC)c3)N[C@@](CC(C)C)(C(=O)OC)[C@H]2C1=O,-1.9%,-6.2%,4.3%,0.0%,7.94µM*,i
CC(C1CC1)N(Cc1ccccc1)C(=S)Nc1ccccc1 (stereo not given),-12.8%,13.9%,-0.8%,2.1%,?,-15.5%
Cc1cccc2cc(CN(Cc3ccccc3)Cc3nnnn3Cc3ccccc3)c(=O)[nH]c12,nt,nt,27.6%,nt,nt,nt
CC(=O)NNC(=O)CSc1nnc(-c2ccccc2)c(-c2ccccc2)n1,4.4%,16.6%,?,0.0%,5.1%,-0.1%
Cn1nc(C(=O)NC2CCCCC2)c2c1-c1ccccc1SC2,0.2%,-1.5%,1.5%,-3.4%,-18.3%,-2.3%
NC1CCN(c2nc(-c3ccc(Br)cc3)cs2)CC1,nt,nt,-15.9%,nt,nt,nt
COc1ccc(CN2CCN(Cc3ccc(C(F)(F)F)cc3)CC2)c(OC)c1,-17.2%,19.5%,-1.6%,0.3%,11.2µM*,nt
SMILES,GLP1R cytotox,GLP-1R agonist,Pin1 inh,Tb PFK inh,GLP1R inv ag,PGK inhibitor
O=[N+]([O-])c1cccc(NNS(=O)(=O)c2ccccc2F)c1,-5.9%,-1.4%,0.6%,-1.5%,6.31µM*,-0.7%
COc1ccccc1C1CC(c2ccccc2)=NN1C(=O)c1ccccc1 (stereo not given),?,-3.7%,11.2%,-1.3%,8.91µM*,i
CCCOc1cccc(C(=O)Nc2ccc(-c3cc4ccccc4oc3=O)c(C)c2)c1,13.2%,nt,13.7%,nt,3.98µM*,1.0%
CCCC1=Nc2cc(C(=O)NCC(C)c3ccccc3)ccc2Sc2ccccc21 (stereo not given),?,-1.9%,35.7%,nt,3.16µM*,-4.2%
O=C(/C=C/c1ccc(Cl)cc1Cl)Nc1cccc(S(=O)(=O)NC2=NCCC2)c1,-4.6%,-0.2%,27.1%,0.3%,?,-3.1%
O=C(c1ccc(Cl)c(Cl)c1)N1CCC(=O)N(C(COCc2ccc(Cl)cc2)Cc2ccccc2)CC1 (stereo not given),15.6%,-0.1%,5.6%,0.3%,10µM*,4.6%
CSc1cccc(NC(=S)N(CCCN2CCCC2)Cc2cccn2Cc2ccc(Cl)cc2)c1,11.2µM*,-5.0%,9.7%,-6.9%,3.55µM*,-4.3%
O=C1C(Cc2ccccc2)Nc2ncnc(N3CCN(c4ccccc4)CC3)c2N1Cc1ccc(Cl)cc1 (stereo not given),34.4%,-4.3%,19.5%,0.3%,11.2µM*,8.9%
Cc1[nH]n(-c2ccccc2)c(=O)c1/C=N/N1C(=O)c2cccc3cccc(c23)C1=O,?,5.9%,-17.9%,-10.0%,12.6µM*,4.7%
Cc1nnc(N2CCC(C(=O)N3CCCCC3)CC2)c2nn(-c3ccccc3)c(C)c12,0.1%,nt,13.3%,nt,8.3%,-3.1%
O=P(O)(O)OC(Cn1cncn1)(Cn1cncn1)c1ccc(F)cc1F,nt,-2.3%,nt,nt,nt,nt
COc1ccc(CCNC(=O)c2cc(S(=O)(=O)N3CCCCCC3)ccc2OC)cc1OC,-5.6%,28.5%,-1.1%,3.5%,-25.3%,-7.8%
CCOC(=O)c1c(Nc2cc(C)cc(C)c2)nnc(-c2ccccc2)c1-c1ccccc1,-4.7%,12.0%,-1.4%,nt,7.94µM*,-11.2%
Cc1ccccc1C1c2[nH]c3ccccc3c2C[C@H]2C(=O)N(C3CC3)CC(=O)N12 (stereo not given in full),-0.3%,10.3%,-2.5%,2.9%,?,-1.7%
O=C(Oc1ccccc1)c1cc(O)c(O)c(O)c1,-23.2%,-8.6%,nt,nt,14.1%,nt
